# In the supplement of paper PMC6522484:
# ± gives the standard deviation of the averaged measurements.
# Tests used:
# [1] = tested on: DLD1; assay: cell viability (CellTiter-Glo) relative to plate median (fraction of plate median); higher = more viable cells; details: 5 µM; treatment time 24 h; reporter: 7TFP
# In short: (§1)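 Each entry is a luminescence signal normalised to the plate median, averaged over independent replicates. The replicate count was two, and the cells were colorectal cancer lines with stable lentiviral TCF/Wnt firefly luciferase reporters exposed to library compounds at a final 5 µM for 24 h. Firefly luciferase and CellTiterGlo were measured on parallel plates.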
# [2] = tested on: HCT116; assay: as above; details: 5 µM; treatment time 24 h; reporter: TCF4/Wnt
# In short: as §1
# [3] = tested on: SW480; assay: as above; details: 5 µM; treatment time 24 h; reporter: 7TFP
# In short: as §1
# [4] = tested on: DLD1; assay: TCF/Wnt firefly luciferase reporter signal relative to plate median (fraction of plate median); higher = higher Wnt reporter signal; details: 5 µM; treatment time 24 h; reporter: 7TFP
# In short: as §1
# [5] = tested on: SW480; assay: as above; details: 5 µM; treatment time 24 h; reporter: 7TFP
# In short: as §1
SMILES,cell viability [1],cell viability [2],cell viability [3],TCF/Wnt firefly luciferase reporter signal [4],TCF/Wnt firefly luciferase reporter signal [5]
CCC/C=C1\OC(=O)C2=C1CCC=C2,0.992 ± 0.083,0.973 ± 0.0028,0.9545 ± 0.00071,0.948 ± 0.1,0.967 ± 0.061
CN(C)CCC=C1c2ccccc2C=Cc2ccccc21,1.02 ± 0.034,0.998 ± 0.046,1.035 ± 0.0071,0.991 ± 0.042,0.969 ± 0.0085
O=C(O)c1cccc(O)c1O,1.01 ± 0.047,1.14 ± 0.035,1.02 ± 0.068,0.954 ± 0.034,0.947 ± 0.0085
CC(CN(C)C)CN1c2ccccc2CCc2ccccc21 (stereo not given),1 ± 0.021,0.929 ± 0.055,1.05 ± 0.086,0.93 ± 0.097,1.13 ± 0.099
CS(C)(=O)=O,1.01 ± 0.081,1.05 ± 0.071,0.962 ± 0.035,1.26 ± 0.071,1.05 ± 0.064
C[C@@H]1CC[C@@]2(OC1)O[C@H]1C[C@H]3[C@@H]4CC[C@@H]5C[C@@H](O)CC[C@]5(C)[C@H]4CC[C@]3(C)[C@H]1[C@@H]2C,0.993 ± 0.038,1.09 ± 0.05,1.01 ± 0.05,0.956 ± 0.09,1.04 ± 0.071
CCN(CC)CCNc1ccc(CO)c2sc3ccccc3c(=O)c12,1.1 ± 0.028,1.02 ± 0.014,0.995 ± 0.0057,1.16 ± 0.18,0.988 ± 0.1
CC(=O)c1ccc2c(c1)N(CCCN(C)C)c1ccccc1S2,0.976 ± 0.048,0.931 ± 0.037,0.964 ± 0.016,1.06 ± 0.2,0.913 ± 0.12
CC(=O)/C=C\[C@@H]1[C@@]2(C)CCCC(C)(C)C2CC[C@@]1(C)O (stereo not given in full),1 ± 0.025,1.14 ± 0.05,1.055 ± 0.0071,1.165 ± 0.0071,0.93 ± 0.11
CN(C)c1ccc2nc3ccc(=[N+](C)C)cc-3sc2c1,1 ± 0.052,0.878 ± 0.021,1.16 ± 0.071,1.06 ± 0.078,1.11 ± 0.021
CCOC(=O)c1ncn2c1CN(C)C(=O)c1cc(F)ccc1-2,0.944 ± 0.045,1.03,0.952 ± 0.025,0.996 ± 0.02,0.993 ± 0.0099
CC1=CC(=O)[C@H]2C(C)(C)CCC[C@]2(C)[C@@]1(O)CCc1ccoc1,0.976 ± 0.016,1.07 ± 0.15,0.998 ± 0.018,1.1 ± 0.099,0.95 ± 0.043
CC(C)=CCC[C@@H](C)[C@@H]1CC[C@]2(C)C3=C(CC[C@@]12C)[C@@]1(C)CC[C@H](O)C(C)(C)[C@@H]1CC3,1.015 ± 0.0071,0.995 ± 0.021,0.989 ± 0.016,0.918 ± 0.23,1.02 ± 0.085
Cc1cc(O)c(C=O)c2c1C(=O)Oc1c(COC(=O)/C=C/C(=O)O)c(O)c(C(=O)O)c(C)c1O2,0.992 ± 0.026,1.05 ± 0.021,0.966 ± 0.011,0.933 ± 0.12,0.939 ± 0.12
CC1(C)C(=O)C=C[C@]2(C)[C@H]3CC[C@@]4(C)[C@H](c5ccoc5)OC(=O)[C@H]5O[C@]54[C@]3(C)C(=O)C[C@@H]12,1.02,0.974 ± 0.023,0.97 ± 0.033,0.871 ± 0.093,0.978 ± 0.025
C=C(C)[C@@H]1CC[C@]2(C(=O)O[C@@H]3O[C@H](CO[C@@H]4O[C@H](CO)[C@@H](O[C@@H]5O[C@@H](C)[C@H](O)[C@@H](O)[C@H]5O)[C@H](O)[C@H]4O)[C@@H](O)[C@H](O)[C@H]3O)CC[C@]3(C)[C@H](C[C@@H](O)[C@@H]4[C@@]5(C)[C@@H](CC(=O)O)OC(C)(C)[C@@H]5CC[C@]43C)[C@@H]12 [Isochiisanoside (6)],0.92 ± 0.055,0.934 ± 0.0028,0.915 ± 0.066,0.953 ± 0.15,0.945 ± 0.0071
CS(=O)(=O)c1ccc([C@@H](O)[C@@H](CO)NC(=O)C(Cl)Cl)cc1,0.914 ± 0.055,0.958 ± 0.06,0.925 ± 0.014,0.982 ± 0.018,0.814 ± 0.058
Cc1cccc(CN2CCN(C(c3ccccc3)c3ccc(Cl)cc3)CC2)c1 (stereo not given),1.06 ± 0.028,1.05 ± 0.028,0.987 ± 0.0099,1.02 ± 0.038,0.998 ± 0.046
OC[C@H]1O[C@@H](O[C@@H]2[C@@H](CO)OC(O)(CO)[C@H]2O)[C@H](O)[C@@H](O)[C@H]1O (mixture of isomers),0.999 ± 0.0014,0.99 ± 0.028,0.984 ± 0.0028,1.07 ± 0.18,1.02 ± 0.034
NC[C@H]1CC[C@H](C(=O)O)CC1,0.995 ± 0.022,1.025 ± 0.0071,1.02 ± 0.014,0.927 ± 0.1,0.981 ± 0.028
COc1cc(C(=O)N2CCOCC2)cc(OC)c1OC,1.08 ± 0.11,1.03 ± 0.079,1.06 ± 0.028,1.04 ± 0.24,1.08 ± 0.035
C[C@@H]1NC(=O)[C@H](Cc2ccccc2)NC1=O [cyclo(alanylphenylalanyl)],1 ± 0.053,0.997 ± 0.17,0.96 ± 0.025,0.987 ± 0.12,1.04 ± 0.014
CC1=C(C(=O)O)N2C(=O)[C@@H](NC(=O)[C@H](N)c3ccccc3)[C@H]2SC1,1 ± 0.065,1.02 ± 0.082,0.983 ± 0.025,0.991 ± 0.056,1.015 ± 0.0071
COc1cnc(NS(=O)(=O)c2ccc(N)cc2)nc1,0.973 ± 0.0057,1.04 ± 0.035,1.03 ± 0.035,1.04 ± 0.22,0.892 ± 0.055
CC(C[N+](C)(C)C)OC(N)=O (stereo not given),1.14 ± 0.035,0.8 ± 0.48,1.1 ± 0.12,0.925 ± 0.037,1.05 ± 0.071
O=c1cc(-c2ccccc2)oc2cc(O)c(O)cc12,1.04 ± 0.14,0.986 ± 0.063,1.03 ± 0.042,0.801 ± 0.064,1 ± 0.12
COc1cc(O)c2c(=O)cc(C)oc2c1CC=C(C)C,1.04 ± 0.057,1.06 ± 0.078,1.04 ± 0.035,0.91 ± 0.04,0.991 ± 0.15
N=C(N)c1ccc(OCCCCCOc2ccc(C(=N)N)cc2)cc1,0.93 ± 0.21,0.9365 ± 0.0078,1.01 ± 0.014,1.035 ± 0.0071,0.795 ± 0.013
Cc1onc(-c2ccccc2Cl)c1C(=O)N[C@@H]1C(=O)N2[C@@H]1SC(C)(C)[C@@H]2C(=O)O,1.02 ± 0.17,1.02 ± 0.06,0.994 ± 0.037,1.02 ± 0.035,0.952 ± 0.058
COc1ccnc(C[S+]([O-])c2nc3cc(OC(F)F)ccc3[nH]2)c1OC (stereo not given),0.961 ± 0.0042,1.03 ± 0.014,0.974 ± 0.036,1.06 ± 0.05,1.05 ± 0.071
